In PubChem BioAssay (EPA / NIEHS) one finds outcome and AC50 data, which are given here for 37 molecules.

The structures appear in SMILES notation. The source made the active and inactive calls. Rule for the calls: active = hit-call score of the fitted dose curve at least 0.9, where 1 is the maximum; inactive = score below 0.9.

A short description of this assay: ATG_Ets_CIS: Attagene CIS-FACTORIAL HepG2 Assay for human Erythroblast Transformation Specific (ETS) (AID 2282941). The settings on record: HepG2 ETS cis-reporter transcription; AC50: actives raise or lower the signal unless noted; outcome: actives raise or lower the signal unless noted. The method, boiled down:
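RT-PCR/capillary electrophoresis fluorescence read-out of reporter mRNA; HepG2 transient multi-reporter transfection; 24 h compound exposure; gain or loss of signal fitted bidirectionally relative to DMSO.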
With `O=C(O)c1cccc(C(=O)O)n1`, the outcome was inactive.
In the case of `O=P(O)(O)CCC(F)(F)C(F)(F)C(F)(F)C(F)(F)C(F)(F)C(F)(F)F`, the molecule was classed as inactive.
`CN(Cc1cnc2nc(N)nc(N)c2n1)c1ccc(C(=O)N[C@@H](CCC(=O)O)C(=O)O)cc1`: the outcome was inactive.
On the same count and under the same terms, for `O=C(OC(=O)C(F)(F)C(F)(F)F)C(F)(F)C(F)(F)F` the value was “inactive”; for `Cc1cccc2c1ccc1ccccc12`, “inactive”; for `CCCCC(CC)C(=O)OCCOCCOCCOCCOC(=O)C(CC)CCCC` (configuration not stated), “inactive”.
Take `O=C(O)CCC(F)(F)C(F)(F)C(F)(F)C(F)(F)C(F)(F)C(F)(F)F`: the call was inactive.
As for `CCCCCCCCCCCCOC(=O)c1cc(O)c(O)c(O)c1`, the result was inactive.
As to `CC(C)(C)c1ccc(CCC=O)cc1`, the molecule was called inactive.
`O=C(O)CN(CCCN(CC(=O)O)CC(=O)O)CC(=O)O`: the molecule was called inactive.
Still for that read-out and setting: for `Cc1ccccc1C(OCCN(C)C)c1ccccc1` (configuration not stated) the value was “inactive”.
Still for that read-out and setting: the entry for `CC(C)(C)C1CCCCC1O` (configuration not stated) is “inactive”.
For the molecule `c1ccc(CNc2ncnc3c2ncn3C2CCCCO2)cc1` (configuration not stated), the outcome was inactive.
As to `C=CC(=C)CC/C=C(\C)CCC=C(C)C`, the result was inactive.
On to `Clc1ccc(Nc2nnc(Cc3ccncc3)c3ccccc23)cc1`, for which the outcome was inactive.
As to `CCOC(=O)CN[C@@H](C(=O)N1CC[C@H]1C(=O)NCc1ccc(/C(N)=N/O)cc1)C1CCCCC1`, the result was inactive.
Turning to `CC1CNCC(C)O1` (configuration not stated), the outcome was inactive.
With `Cc1cc(Cc2cc(C)cc(C(C)(C)C)c2O)c(O)c(C(C)(C)C)c1`, the AC50 is 79.4 µM (active).
For `CCC(=O)C=Cc1ccc(OC)cc1`, the molecule was called inactive.
As to `CC=O`, the result was inactive.
In the case of `CCCCCCCCCCCCCCCCCC[N+](C)(C)Cc1ccccc1`, the call was inactive.
For the molecule `Nc1cc(Cl)c(-c2cc(Cl)c(N)cc2Cl)cc1Cl`, the call was inactive.
Turning to `Oc1cccc2c(O)cccc12`, the outcome was inactive.
On to `CC1CCC(C(=O)O)CC1` (configuration not stated), for which the molecule was called inactive.
With `CC1=CC(=O)c2ccccc2C1=O`, the molecule was called inactive.
Turning to `CCCCCCCCCCCCCC[n+]1ccccc1`, the call was inactive.
`CCCCCCCCC1CCC(=O)O1` (configuration not stated): the molecule was called inactive.
With `C=CCOCC(CO)(CO)CO`, the result was inactive.
In the case of `FC(F)(F)C1(F)C(F)(F)C(F)(F)C(F)(F)C1(F)F`, the molecule was classed as inactive.
`Oc1c(Cl)cc(Cl)cc1Sc1cc(Cl)cc(Cl)c1O`: the result was inactive.
In the case of `NNc1nc(-c2ccc([N+](=O)[O-])cc2)cs1`, the molecule was classed as inactive.
For the molecule `O=CC(F)(F)C(F)(F)C(F)(F)C(F)F`, the outcome was inactive.
Consider `Nc1ccc(O)c(C(=O)O)c1`, for which the outcome was inactive.
On to `Cn1sccc1=O`, for which the result was inactive.
Same read-out and setting: the entry for `O=C1OC(=O)C(F)(F)C1(F)F` is “inactive”.
Still for that read-out and setting: the entry for `FC(F)(F)C1(F)C(F)(F)C(F)(F)C(F)(F)C(F)(C(F)(F)F)C1(F)F` (configuration not stated) is “inactive”.
As to `CCCCCCOC(=O)c1ccc(O)cc1`, the AC50 is 54.1 µM (active).

In general, AC50 refers to the midpoint of the concentration-response curve, whichever way the signal moves.
